HPGD inh: HPGD (human) dehydrogenase inhibition; purified HPGD, NADH fluorescence kinetic, PGE2 substrate; Potency, µM, without a hit: at the top dose activity change, negative = inhibition, usual class: inhibitors; actives 4.3% (n = 150,000); AID 894
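20 nM HPGD preincubated 15 min at room temperature with compound in 50 mM Tris-HCl pH 8, 0.01% Tween 20. Started with 1 mM NAD+ and 30 uM prostaglandin E2; NADH fluorescence (360/450 nm) read 5 times over 30-s intervals, last minus first.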
Tau fibril FP: inhibitors of human tau fibril formation. P10636. K18 P301L tau heparin fibrillization, Alexa594 FP, 6 h. Potency, µM (doses to about 57.7 µM), inactives show at the top dose activity, negative = inhibition, hits mostly inhibitors. actives 0.39% (n = 280,000); active = well fitted curve in the direction sought with a large enough effect; inconclusive = small, poorly fitted or top-dose-only effect, or another doubt; inactive = no such curve, though single readings can be large; an effect the other way counts as inactive or inconclusive; note: nearly all actives have a fitted effect of over 55% in size
Target sequence (P10636 561-689 P618L limits assumed): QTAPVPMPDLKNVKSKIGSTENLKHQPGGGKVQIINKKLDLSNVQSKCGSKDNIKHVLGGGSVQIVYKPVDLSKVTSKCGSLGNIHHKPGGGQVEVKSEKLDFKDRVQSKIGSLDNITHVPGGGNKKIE
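Human tau K18 […] P301L fragment, 15 uM unlabeled plus 0.24 uM Alexa 594-labeled tau (final), with compound and 20 uM heparin in 100 mM sodium acetate pH 7; 6 hr at 37 C, then Alexa 594 FP read.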
Tau fluor cs: counter-screen for tau fibril formation inhibitors | tau K18 P301L Alexa594 fluorescence, heparin fibrillization | actives 0.93% (n = 280,000) | Potency, µM (titrated, usually from 57.7 µM), without a hit: top-dose activity change, negative = decrease; active = well fitted curve in the direction sought with a large enough effect; inconclusive = small, poorly fitted or top-dose-only effect, or another doubt; inactive = no such curve, though single readings can be large; an effect the other way counts as inactive or inconclusive; note: nearly all actives have a fitted effect of over 55% in size
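Human tau K18 P301L (15 uM unlabeled, 0.24 uM Alexa 594-labeled) in 100 mM sodium acetate pH 7 with 20 uM heparin, 6 hr at 37 C. ThT 30 uM added, 1 hr ambient; Alexa 594 FP and total fluorescence read at 555/632 nm.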
Tau ThT inhib: inhibitors of human tau fibril formation, thioflavin T binding. P10636. recombinant tau K18 P301L (four-repeat tau fragment), heparin-induced fibrillization, ThT fluorescence. Potency, µM (series often up to 57.4 µM), without a hit: at the highest dose activity, negative = inhibition, most hits filed as inhibitors. actives 2.1% (n = 270,000). AID 1460; active = well fitted curve in the direction sought with a large enough effect; inconclusive = small, poorly fitted or top-dose-only effect, or another doubt; inactive = no such curve, though single readings can be large; an effect the other way counts as inactive or inconclusive; note: nearly all actives have a fitted effect of over 55% in size
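In this qHTS, human K18 P301L tau is incubated with compound and heparin for 6 hr at 37 C, and Thioflavin T fluorescence then reports fibril load.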
JMJD2E inh: blocks human JMJD2E demethylase activity; JMJD2E catalytic domain, FDH-coupled NADH fluorescence (FDH is formaldehyde dehydrogenase); B2RXH2; Potency, µM (titrated, usually from 57.1 µM), for inactives: at the top dose activity change, negative = inhibition, hits mostly inhibitors; AID 2147; actives 1.6% (n = 230,000);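 note: 0% = wells with enzyme and -100% = buffer wells without enzyme; nearly all actives have a fitted effect of over 50% in size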
Target sequence (B2RXH2 1-337 limits assumed): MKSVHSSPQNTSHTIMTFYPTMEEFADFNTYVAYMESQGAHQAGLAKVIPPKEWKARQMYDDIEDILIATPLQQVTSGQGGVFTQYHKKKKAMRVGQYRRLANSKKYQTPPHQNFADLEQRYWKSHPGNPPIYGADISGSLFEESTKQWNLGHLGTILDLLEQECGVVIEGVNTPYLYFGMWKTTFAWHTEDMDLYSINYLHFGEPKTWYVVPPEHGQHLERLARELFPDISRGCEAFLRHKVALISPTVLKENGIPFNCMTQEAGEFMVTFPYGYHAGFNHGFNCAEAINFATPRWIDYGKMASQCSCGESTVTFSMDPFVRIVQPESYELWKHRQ
ALDH1A1 inh: blocks purified human ALDH1A1 activity; P00352; Purified ALDH1A1, NADH fluorescence, propionaldehyde substrate; Potency, µM (series often up to 75.3 µM), for inactives: at the highest dose activity, negative = inhibition, usual class: inhibitors; actives 7.3% (n = 220,000);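 note: plate controls were no enzyme wells and a reference inhibitor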
* = called active by the depositor; ? = inconclusive; / = not tested or not shown; ! = not active in a repeat; [ ] = dose if it differs, or a comment. A selection: hits, their analogues and other compounds. The true share with any hit is near 9.9%. Unless noted, calls come from the whole dose curve; as a rule, active = well fitted inhibition curve with a large enough effect (not every such curve was filed as active); inconclusive = small, poorly fitted or top-dose-only effect, or another doubt; inactive = no such curve, though single readings can be large or run the other way. Unless noted, % is set by controls: 0 for no effect and ±100 for the full control effect; potency is the fitted concentration of half-maximal effect.

SMILES | HPGD inh | Tau fibril FP | Tau fluor cs | Tau ThT inhib | JMJD2E inh | ALDH1A1 inh
CNC(=O)NC(=O)C(C)OC(=O)c1oc2ccccc2c1CSc1ccc(Cl)cc1 (centres undefined) | -16% | 3% | -3% | 4% | -1% | -14%
COc1cccc(NC(=O)C2CCN(S(=O)(=O)c3cccc4nonc34)CC2)c1 | / | -1% | -22% | -16% | / | /
C=CCn1c(SCC(=O)O)nnc1-c1cccs1 | -22% | -1% | -2% | -7% | ? | 0%
Cc1ccc(CNC(=O)[C@H](C)[C@H]2C[C@]2(C)[C@H](NC(=O)OCc2ccccc2)c2ccccc2)o1 | 25µM*! | -4% | -11% | ? | -4% | 14µM*!
CCOc1ccc(/C=C2\SC(=O)N(c3ccc(O)cc3)C2=O)cc1OC | / | -3%[0.0958 µM] | 4%[0.0958 µM] | / | 13% | /
CCOC(=O)N1CCN(C(=O)c2cccc(NC(=O)c3ccco3)c2)CC1 | -2% | 1% | 3% | 1% | 4% | 4%
COc1ccc(-c2nsc(SCC(=O)NCC3CCCO3)n2)cc1 (centres undefined) | / | -1% | -14% | -15% | ? | 25µM*
COc1ccc(C(=O)Nc2ccc(S(=O)(=O)Nc3onc(C)c3C)cc2)c(OC)c1 | / | -8% | -10% | -14% | 2% | 5%
O=C1/C(=C/c2cccs2)SC(=S)N1c1ccccc1 | -7% | -4% | -8% | -7% | -3% | 9%
CCN(CC)S(=O)(=O)c1ccc(NC(=S)NC(=O)C(C)C)cc1 | -16% | 5% | -4% | 4% | -23% | 28µM*
Cc1ccn2c(Nc3ccc4c(c3)OCO4)c(-c3ccc(O)cc3)nc2c1 | / | 3% | 18µM*[quencher] | ? | ? | /
CCN(CC)S(=O)(=O)c1ccc(NC(=O)C2c3ccccc3Oc3ccccc32)cc1 | -5% | 28µM* | ? | -7% | 6% | 33%
O=C(NCc1cccs1)c1ccc(N2CCCCC2)nc1 | 16µM* | 1% | 6% | 3% | 10% | 13µM*
Nc1nonc1C(=O)NC(c1ccccc1)c1ccccc1 | 0% | -1% | 2% | 1% | 3% | 14µM*
CN(C)c1ccnc(-c2ccccc2C(F)(F)F)n1 | -4% | 8% | 2% | 0% | -10% | 7%
O=C(O)c1cccc(NC(=S)NC(=O)c2ccc(-c3ccc(Cl)cc3)o2)c1 | / | -3% | -8% | ? | ? | ?
CNc1nc(-c2ccc3c(c2)CCN3C(=O)c2ccccc2F)cs1 | / | 6% | ? | ? | -17% | 25µM*
CS(=O)(=O)N1CCN(C(=O)c2ccc(Cl)s2)CC1 | / | 3% | 6% | 2% | 15% | -5%
COC(=O)c1cc(C#N)c(SCc2ccccc2)nc1C | -29% | -10% | -26% | -15% | 1% | ?
Clc1ccc(C2=NN=C3COc4ccccc4N3C2)cc1 | 20µM* | 1% | 3% | -2% | -3% | 6%
COC(=O)CCC(=O)OC1(C)C(=O)C2=CN(C3CCCC3)C(c3ccc(OC)cc3)=CC2=C(Br)C1=O (centres undefined) | -7% | ? | -14%[11.6 µM] | 16µM* | ? | 10%[13.5 µM]
Cc1ccc(NCc2nnc(SCC(=O)c3ccccc3)n2Cc2ccco2)c(C)c1 | -21% | -3% | -28% | ? | 1% | 10µM*
CCN(CC)S(=O)(=O)c1ccc(/C=C/C(=O)Nc2cccc(F)c2)cc1 | -13% | 35µM* | ? | ? | -25% | ?
Clc1ccc(-c2csc(N/N=C/c3ccco3)n2)cc1 | / | -4% | 13µM*[quencher] | 14µM* | -13% | /
Cc1cccc(NC(=O)c2cc([N+](=O)[O-])ccc2N2CCCCC2)n1 | / | 13% | ? | -11% | 5% | ?
CCc1ccc(C(=O)N2CCCC2)s1 | 16µM* | -7% | -4% | -8% | 3% | ?
CCOc1ccc(N/C(C)=C\C(=O)c2ccc3c(c2)OCCO3)cc1 | / | 13% | ? | ? | ? | 13µM*
Cc1nnc(Nc2ccc3c(c2)OCO3)c2ccccc12 | -16% | 4% | -10% | -12% | 2% | 5%

Screens deposited in PubChem by National Center for Advancing Translational Sciences (NCATS).
